JMJD2C inh – inhibitors of GASC-1 histone demethylase, primary screen, biochemical, fluorescence, DELFIA europium. Lysine-specific demethylase 4C (Homo sapiens), Q9H3R0. GST-JMJD2C(1-420) H3K9me3 demethylation. inhibition, % at 2.35 µM. actives 0.069% (n = 330,000). AID 2099, 2009;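 active = more than half of a compound's replicate wells show inhibition beyond 50%, single wells judged on their own value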;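 also: signal counts dimethyl H3K9 product captured on neutravidin plate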
Granule exo inh – LAMP-1 surface exposure blockers, TALL-104 cells – cell-based, flow cytometry, MLPCN library, primary screen; TALL-104 LAMP-1 surface exposure; cells stimulated with thapsigargin and PMA; actives 0.66% (n = 360,000); inhibition, % at 10 µM;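 active = inhibition above about 55%, limit read from the data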
V-ATPase pHluor – regulators of yeast V-ATPase proton pumping, primary screen, pHLuorin cytosolic pH fluorescence; S. cerevisiae; response, % at 10 µM; actives 0.37% (n = 350,000); AID 504577, 2011; in the data active = response mostly above about 7.3%, no sharp cut-off; inactive = mostly below about 5.4%; also: actives read high
VLA-4 inh – inhibition in human VLA-4 binding assay, primary screen, VLA-4 allosteric modulator project, MLPCN library, flow cytometry, VLA-4 expressing cells; actives 0.2% (n = 330,000); inhibition, % (about 7 µM as worked out from the volumes in the protocol); Integrin alpha-4 (Homo sapiens), P13612; ligand binding flow cytometry; in the data active = inhibition above about 50%
m5-HT2A agonist – mouse Htr2a agonists via beta-arrestin recruitment, primary screen, cell-based, luminescence; actives 0.66% (n = 360,000); activation, % at 7.6 µM; CHO-K1 mHTR2A beta-arrestin complementation; percent of 30 µM serotonin response; AID 624169, 2012;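 active = activation above a run cutoff, the mean activation of all tested compounds plus 3 SD, cut at about 14% in these data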
MEX-5 binding – MEX-5 zinc finger RNA-binding disruptors – biochemical, C. elegans, fluorescence polarization, MLPCN library, primary screen; Zinc finger protein mex-5 (Caenorhabditis elegans), Q9XUB2; MEX-5/FITC-TCR2 RNA binding; stronger effect = lower value; activity score (negative = inhibition of binding), % at 10 µM; actives 0.38% (n = 300,000);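 active = inhibition past about -25% in most replicates, and total fluorescence under double the plate's negative control median, limit read from the data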
Numbers stand for hits. Only some compounds are listed: those with a hit (about 2.2% of all), similar ones and a draw of the others.

Clc1ccc(OCc2nnc3n2CCCCC3)c(Cl)c1 was read as JMJD2C inh inactive, Granule exo inh inactive, V-ATPase pHluor inactive, VLA-4 inh inactive, m5-HT2A agonist inactive and MEX-5 binding inactive.
For COC(=O)C1=NN(C(=O)c2ccc(C)cc2)C(O)(c2ccc(Cl)cc2)C1 (centres undefined) the results were JMJD2C inh inactive, VLA-4 inh inactive and MEX-5 binding -40.
For CCc1ccc2nc(N(CCN(C)C)C(=O)/C=C/c3cccs3)sc2c1 the results were JMJD2C inh inactive, Granule exo inh 67.2, V-ATPase pHluor inactive, VLA-4 inh inactive, m5-HT2A agonist inactive and MEX-5 binding inactive.
COC(C[C@H](O)C[C@@H](O)[C@H](C)OCc1ccccc1)OC was read as JMJD2C inh inactive, Granule exo inh inactive, V-ATPase pHluor inactive, m5-HT2A agonist inactive and MEX-5 binding inactive.
COc1ccc(C(=O)Nc2ccc(Cl)c(S(=O)(=O)N3CCOCC3)c2)cc1 was read as JMJD2C inh inactive, Granule exo inh inactive, V-ATPase pHluor inactive, VLA-4 inh inactive and m5-HT2A agonist inactive.
O=Cc1cn[nH]c1-c1ccccc1 was read as JMJD2C inh inactive, Granule exo inh inactive, V-ATPase pHluor inactive, VLA-4 inh inactive, m5-HT2A agonist inactive and MEX-5 binding inactive.
For CN(C)c1ccc(N=Cc2nc(-c3ccccc3)oc2OC(=O)c2cccc(Br)c2)cc1 the results were JMJD2C inh inactive, Granule exo inh inactive, V-ATPase pHluor inactive, VLA-4 inh inactive, m5-HT2A agonist inactive and MEX-5 binding -43.
Screening Cc1ccc(/C=C2/C(=O)c3ccc(C(=O)O)cc3C2=O)o1 returned JMJD2C inh inactive, Granule exo inh inactive, V-ATPase pHluor inactive, m5-HT2A agonist inactive and MEX-5 binding -26.
Screening Cc1ccc(C)c(S(=O)(=O)N2CCN(c3ncccn3)CC2)c1 returned JMJD2C inh inactive, Granule exo inh inactive, V-ATPase pHluor inactive, VLA-4 inh inactive, m5-HT2A agonist inactive and MEX-5 binding inactive.
CN1C2CCC1CC(NS(=O)(=O)c1cccc(C(F)(F)F)c1)C2 (centres undefined) was read as JMJD2C inh inactive, Granule exo inh inactive, V-ATPase pHluor inactive, VLA-4 inh inactive, m5-HT2A agonist inactive and MEX-5 binding inactive.
For COCCC(=O)N1CCC(Oc2ccc(C(=O)NCCc3ccccn3)cc2)CC1 the results were JMJD2C inh inactive, Granule exo inh inactive, V-ATPase pHluor inactive, VLA-4 inh inactive, m5-HT2A agonist inactive and MEX-5 binding inactive.
`Cc1ccccc1-c1ccc(=O)n(CC(=O)Nc2ccc(N3CCOCC3)cc2)n1` gave JMJD2C inh 57, Granule exo inh inactive, V-ATPase pHluor inactive, VLA-4 inh inactive, m5-HT2A agonist inactive and MEX-5 binding inactive.
Screening CCOc1ccc(N=Nc2c(=O)[nH]n3c(=O)cc(C)[nH]c23)cc1 returned JMJD2C inh inactive, Granule exo inh inactive, V-ATPase pHluor inactive, VLA-4 inh inactive, m5-HT2A agonist inactive and MEX-5 binding -51.0.
`COc1ccc(NC(=O)CN(C)C(=O)CCCc2nc3ccccc3s2)cc1` gave JMJD2C inh inactive, Granule exo inh inactive, V-ATPase pHluor inactive, VLA-4 inh inactive, m5-HT2A agonist inactive and MEX-5 binding inactive.
`NC(=O)c1ccc(NC(=O)COc2coc(CN3CCc4ccccc4C3)cc2=O)cc1` gave JMJD2C inh inactive, Granule exo inh inactive, V-ATPase pHluor inactive, VLA-4 inh inactive, m5-HT2A agonist inactive and MEX-5 binding inactive.
Screening Cc1ccccc1-c1nc(S(=O)(=O)c2ccc(Br)cc2)c(NCc2cccnc2)o1 returned JMJD2C inh inactive, Granule exo inh 76, V-ATPase pHluor inactive, VLA-4 inh inactive, m5-HT2A agonist inactive and MEX-5 binding inactive.
Cc1cccc(NC(=O)CC2Nc3cccc4cccc(c34)NC2=O)c1 (centres undefined) was read as JMJD2C inh 51, Granule exo inh inactive, V-ATPase pHluor inactive, VLA-4 inh inactive, m5-HT2A agonist inactive and MEX-5 binding inactive.
For O=C(Nc1nnc([C@@H]2C[C@H](O)[C@@H](CO)O2)s1)Nc1cccc(Cl)c1Cl the results were Granule exo inh inactive and m5-HT2A agonist inactive.
COC(=O)C1=CN(Cc2ccc(OC)c(OC)c2)C=C(C(=O)OC)C1c1cccc(OC)c1OC was read as JMJD2C inh inactive, Granule exo inh inactive, V-ATPase pHluor inactive, VLA-4 inh inactive, m5-HT2A agonist inactive and MEX-5 binding inactive.
For CCn1nc([N+](=O)[O-])c(C(C#N)c2nc3cc(C(F)(F)F)ccc3s2)c(Cl)c1=O (centres undefined) the results were JMJD2C inh inactive, Granule exo inh 83, V-ATPase pHluor inactive, VLA-4 inh inactive, m5-HT2A agonist inactive and MEX-5 binding inactive.
Screening O=C(OCC(=O)N1CCCCC1)c1ccc2c(c1)C(=O)N(Cc1ccco1)C2=O returned JMJD2C inh inactive, Granule exo inh inactive, V-ATPase pHluor inactive, VLA-4 inh inactive and m5-HT2A agonist inactive.
`CC(=O)c1c(C)[nH]c(C(=O)COC(=O)C2CC2)c1C` gave JMJD2C inh inactive, Granule exo inh inactive, V-ATPase pHluor inactive, VLA-4 inh inactive, m5-HT2A agonist inactive and MEX-5 binding inactive.
CSc1ccccc1NC(=O)CN(c1cccc(C)c1)S(C)(=O)=O was read as JMJD2C inh inactive, Granule exo inh inactive, V-ATPase pHluor 13.1, VLA-4 inh inactive, m5-HT2A agonist inactive and MEX-5 binding inactive.
`CC(C)(C)CN1CCN(Cc2c[nH]c3ccccc23)CC1CCO` (centres undefined) gave JMJD2C inh inactive, Granule exo inh inactive, V-ATPase pHluor inactive, VLA-4 inh inactive, m5-HT2A agonist inactive and MEX-5 binding inactive.
For CCOc1cc(C=C2C(=O)c3ccccc3C2=O)ccc1OCC(=O)Nc1ccc(C)cc1 the results were JMJD2C inh inactive, Granule exo inh inactive, V-ATPase pHluor inactive, VLA-4 inh inactive, m5-HT2A agonist inactive and MEX-5 binding -36.1.
For CCC1=NN2C(=N)/C(=C\c3ccc(SCc4ccco4)o3)C(=O)N=C2S1 the results were JMJD2C inh inactive, Granule exo inh inactive, V-ATPase pHluor inactive, VLA-4 inh inactive, m5-HT2A agonist inactive and MEX-5 binding -32.
Screening CC(C)c1ccc(C2C(C#N)=C(N)N3C(=C2C#N)Sc2ccccc23)cc1 (centres undefined) returned JMJD2C inh inactive, VLA-4 inh inactive and MEX-5 binding -120.
Screening O=C(O)C(Cc1c[nH]c2ccccc12)NS(=O)(=O)c1ccc(F)cc1 (centres undefined) returned Granule exo inh inactive, V-ATPase pHluor inactive and m5-HT2A agonist inactive.
For C[C@@H]1O[C@@H](Oc2c(-c3cc(O)c(O)c(O)c3)oc3cc(O)cc(O)c3c2=O)[C@H](O)[C@H](O)[C@H]1O the results were JMJD2C inh inactive, Granule exo inh inactive, V-ATPase pHluor inactive, VLA-4 inh inactive, m5-HT2A agonist inactive and MEX-5 binding -58.
